Data taken from PubChem BioAssay AID624116 (National Center for Advancing Translational Sciences (NCATS), 2012).
Inconclusive results are not listed. Where a call stands in place of a potency, no number is given. Active and inactive are the calls of the source. Calls follow the shape of the dose curve; as a rule, active = well fitted activation curve with a large enough effect; inconclusive = small, poorly fitted or top-dose-only effect; inactive = no such curve, though single readings can be large or run the other way.
Potency is read from the fitted curve at half-maximal effect.

Assay: qHTS Assay for Rab9 Promoter Activators: Hit Validation Using Renilla Luciferase Read-Out for Rab9
Conditions: Huh7 Rab9 promoter Renilla luciferase reporter, 24 h; series mostly up to 76.9 µM
In short: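 Huh7 cells stably carrying promoter-luciferase reporter, exposed to compound for 24 h at 37 deg C. Luminescence read 10 min after adding luciferase detection reagent at room temperature.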
For `N#CC/C(N)=N/NC(=O)CCCNc1ncc(C(F)(F)F)cc1Cl`, the Potency was “inactive”.
In the case of `Cc1ccc2nc(Nc3ccc(Cl)cc3)c3nncn3c2c1`, the Potency is reported as “inactive”.
For `Cc1[nH]n(-c2cccc3ccccc23)c(=O)c1/C=N/c1sc2c(c1C#N)CCC2`, the Potency was “inactive”.
In the case of `COc1ccc(NC(=O)Nc2ccc(Cc3ccncc3)cc2)cc1OC`, the Potency is reported as “inactive”.
For `O=C(Nc1nc2ccc(F)cc2s1)c1ccc(N2CCCC2=O)cc1`, the Potency was “inactive”.
In the case of `COc1ccc(C(=O)OCC(=O)N2CCCC2=O)c(OC)c1`, the Potency is reported as “inactive”.
With `O=C(CSc1nnc(-c2ccccn2)o1)Nc1ccccc1Cl` the Potency was “inactive”.
With `Cc1ccc(N(O)C(=O)NCCCCNC(=O)N(O)c2ccc(C)cc2)cc1` the Potency was “inactive”.
With `COC(=O)c1ccc(NC(=O)c2ccc3nc(C)sc3c2)cc1` the Potency was “inactive”.
With `CC(=O)NC(=S)Nc1ccc2oc(-c3cc(F)c(F)cc3Cl)nc2c1` the Potency was “inactive”.
For `CCOc1cc(C2C(C#N)=C(N)Oc3n[nH]c(C)c32)ccc1OCCN1CCOCC1` (stereo not given), the Potency was “inactive”.
With `FC(F)(F)c1ccc(Nc2nnnc3ccccc23)cc1` the Potency was “inactive”.
In the case of `Nc1ccc(C(=O)Nc2ccccc2N)cc1`, the Potency is reported as 16.4 µM (active).
With `Cc1ccc2nc(NC(=O)CCn3cccc3)sc2c1` the Potency was “inactive”.
In the case of `CC(Sc1nnc(C(F)(F)F)n1C)C(=O)Nc1ccc(S(N)(=O)=O)cc1` (stereo not given), the Potency is reported as “inactive”.
With `Cc1ccccc1NC(=O)CSc1ccc(-c2cccnc2)nn1` the Potency was “inactive”.
With `Cc1ccc(NC(=O)c2cccc(N3C(=O)CCC3=O)c2)nc1` the Potency was “inactive”.
For `O=C(NCCc1ccccc1)c1cc2ncc(Br)cn2n1`, the Potency was “inactive”.
With `COCc1cc(C)nc(N/N=C/c2ccc(-c3ccc(Cl)cc3[N+](=O)[O-])o2)c1C#N` the Potency was “inactive”.
For `COc1ccc2oc(=O)c(C(=O)NC(C)c3ccccc3)cc2c1` (stereo not given), the Potency was “inactive”.
